The results in this text go back to PubChem BioAssay AID760 (NMMLSC, 2007).

Among all 190,000 compounds or so, about 360 (0.19%) were called active. Not shown: some 2% with an inconclusive outcome. This is one part of a sample in which actives are shown more often than they occur.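 How the source made its calls: active means GTP binding activity at least 20 points away from 100%, either lowered or raised; inconclusive means signal likely due to the compound's own green fluorescence; inactive means the rest.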

In the test the target is Ras-related protein Rab-2A (Canis lupus familiaris) (UniProt P61105). Put plainly: modulators of GTP binding to Rab2A wildtype, primary screen, biochemical, dog, bead-based flow cytometry, multiplex (AID 760).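 Further: 0% = beads with excess unlabeled GTP and 100% = no-compound control corrected for plate trend.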 To be noted: GST-Rab2 wt beads, Bodipy-GTP binding, at 10 µM. On the technique in general: In flow cytometry, cells or beads pass a laser one at a time.
Regarding `O=C(Nc1cccnc1)c1ccc(Cl)cc1[N+](=O)[O-]`, the GTP binding activity was 103% (inactive). With `CC(C)NC(=O)NC(=O)CSc1nnc(-c2ccccc2F)n1N`, the GTP binding activity is 97% (inactive). For `O=C(COC(=O)CNC(=O)c1ccccc1F)NCC(F)(F)F` the value was 101% (inactive). The same measure for `COc1ccc(NC(=O)c2c(SC)nsc2SC)cc1`: 100% (inactive).

For `COc1ccc(NC(=S)NCCN2CCC(C)CC2)cc1`, the GTP binding activity is 100% (inactive).

`CCOC(=O)c1sc(NC(=O)c2cc(S(=O)(=O)N3CCOCC3)ccc2C)nc1C`: the GTP binding activity was 98% (inactive). The same measure for `CCCOCC(O)CC(CC)C(=O)NNC(=S)Nc1ccccc1` (configuration not stated): 100% (inactive); for `C/C=C/C=C/C(=O)OCC(=O)Nc1ccc(Cl)cc1`: 93% (inactive).

On to `O=S(=O)(NCc1ccccc1)c1ccc(S(=O)(=O)N2CCCC2)cc1`, for which the GTP binding activity is 100% (inactive). The same measure for `CCc1nnc(NC(=O)CSc2nnnn2-c2cccc(C(C)=O)c2)s1`: 97% (inactive). As to `Cc1ccc(C(=O)CS(C)(=O)=O)cc1`, the GTP binding activity is 104% (inactive). Take `CCOC(=O)C1(Cc2ccccc2C(F)(F)F)CCN(C(=O)c2cc(C)n(C)n2)CC1`: the GTP binding activity was 98% (inactive). As to `CCN1CCN(C(=O)CCN2C(=O)c3ccccc3C2=O)CC1`, the GTP binding activity is 98% (inactive). The same measure for `CN1C(=O)/C(=C/C=C2\SCCN2C)OC1=S`: 98% (inactive); for `COc1ccc(CC(=O)NCc2nnc(SCC(=O)Nc3ncc(C)s3)n2C)cc1`: 98% (inactive). With `COC(=O)c1ccc(CN2CCN(CCCc3ccccc3)C(CCO)C2)cc1` (configuration not stated), the GTP binding activity was 97% (inactive). For `NS(=O)(=O)c1ccc(NC(=O)COC(=O)c2ccco2)cc1` the value was 97% (inactive); for `COC(=O)c1cc(NC(=O)c2cccnc2)ccc1N1CCOCC1`, 96% (inactive).

For the compound `COc1ncnc2sc3c(c12)CCCC3`, the GTP binding activity was 102% (inactive). For `C=CCN(CC=C)S(=O)(=O)c1ccc(C(=O)Nc2sc3c(c2C(N)=O)CCCCC3)cc1` the value was 101% (inactive); for `O=C(Cn1nnc2ccccc2c1=O)NCc1ccc(Cl)cc1`, 100% (inactive); for `CCOC(=O)c1nc(Nc2ccc(C(=O)OC)cc2)c2ccccc2n1`, 77% (active). For `COc1ccc(CCNC(=O)CCn2c(=O)c3ccccc3n(CC(=O)NCC3CCCO3)c2=O)cc1OC` (configuration not stated) the value was 96% (inactive); for `CC(=O)Nc1ccc(S(=O)(=O)Nc2nccc(/C=C/c3ccccc3F)n2)cc1`, 99% (inactive).

In the case of `COc1cccc(CN(C)CC(=O)Nc2sc3c(c2C#N)CCC3)c1`, the GTP binding activity is 92% (inactive).

Consider `CC(C)=CCN1CCN(Cc2ccc(Oc3ncccn3)cc2)CC1CCO` (configuration not stated), for which the GTP binding activity is 100% (inactive). The same measure for `COc1ccc2oc(=O)c(C(=O)N3CCCC3)cc2c1`: 98% (inactive).
